According to PubChem BioAssay (NCATS):
Results filed as inconclusive are left out. A call without a number means that no potency is given here. Values without a mark were called inactive. The source made the active and inactive calls. Unless noted, calls come from the whole dose curve; as a rule, active = well fitted curve in the direction sought with a large enough effect; inconclusive = small, poorly fitted or top-dose-only effect, or another doubt; inactive = no such curve, though single readings can be large; an effect the other way counts as inactive or inconclusive.

Assays:
[1] = qHTS to identify inhibitors of the type 1 interferon - major histocompatibility complex class I in skeletal muscle: primary screen against the NCATS Pharmaceutical Collection (AID 1347407);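 note: luminescence of HiBiT knocked into endogenous HLA-B as interferon-induced MHC class I level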
Outline: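 HLA-B HiBiT myoblasts, dexamethasone-free growth medium + 4 ng/ml IFN-b; compounds pinned 1 h after seeding, […] from 46 uM; 24 h, 37 C, 5% CO2; lytic HiBiT detection, 10 min RT, luminescence.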

[2] = molecular target: Protein phosphatase 1D (Homo sapiens) (UniProt O15297); experiment: RapidFire Mass Spectrometry qHTS Assay for Modulators of WT P53-Induced Phosphatase 1 (WIP1) (AID 1347424);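 note: amount of dephosphorylated VEPPL-S-QETFS peptide product formed by WIP1; series mostly up to about 63 µM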
Protein phosphatase 1D (Homo sapiens), sequence (O15297 whole entry, looked up): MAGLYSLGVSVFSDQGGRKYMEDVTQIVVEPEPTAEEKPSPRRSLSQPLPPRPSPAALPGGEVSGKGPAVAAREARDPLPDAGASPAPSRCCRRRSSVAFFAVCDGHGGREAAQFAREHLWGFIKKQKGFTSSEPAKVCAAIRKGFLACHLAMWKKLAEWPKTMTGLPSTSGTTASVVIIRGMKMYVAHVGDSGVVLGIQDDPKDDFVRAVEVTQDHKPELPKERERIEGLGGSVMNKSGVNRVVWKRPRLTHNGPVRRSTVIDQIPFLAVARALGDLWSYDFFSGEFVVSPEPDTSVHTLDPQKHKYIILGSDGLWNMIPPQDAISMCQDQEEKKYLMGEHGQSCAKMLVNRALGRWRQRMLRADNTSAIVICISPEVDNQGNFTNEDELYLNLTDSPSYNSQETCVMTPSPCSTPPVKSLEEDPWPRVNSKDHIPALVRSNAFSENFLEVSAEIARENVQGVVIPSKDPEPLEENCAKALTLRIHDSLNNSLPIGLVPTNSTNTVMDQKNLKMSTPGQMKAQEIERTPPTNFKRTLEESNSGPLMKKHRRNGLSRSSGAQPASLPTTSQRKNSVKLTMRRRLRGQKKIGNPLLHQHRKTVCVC
Outline: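 WIP1 (10 nM final) was preincubated 1 h at room temperature with compounds in Tris-HCl pH 7.5, 30 mM MgCl2, TCEP, EGTA, BSA; 2 uM VEPPL-pS-QETFS phosphopeptide was added for 5 min, quenched with formic acid, and dephosphorylated product quantified by RapidFire MS.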

[3] = molecular target: Protein phosphatase 1D (Homo sapiens) (UniProt O15297); experiment: Rhodamine-PBP qHTS Assay for Modulators of WT P53-Induced Phosphatase 1 (WIP1) (AID 1347425)
Outline: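 Read-out: Rhodamine-PBP fluorescence (ex 525/em 598 nm) for released Pi, read each minute for 11 min after adding 10 uM VEPPL-pS-QETFS; signal taken as f1 minus pre-substrate f0. Enzyme 5 nM WIP1 with 1 hr room-temperature compound preincubation.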

[4] = Primary qHTS for inhibitors of La Crosse Virus (LACV) - induced cell death in SH-SY5Y cells (AID 1508616);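 note: top concentration of the series differs between compounds; higher means more rescue of cells from virus-induced death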
Outline: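 Luminescent ATP readout (ATPLite 1step, 5 min room temperature) measured rescue from LACV-induced death after 6 days of infection at 0.01 MOI; normalized to infected DMSO wells and uninfected DMSO wells.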

[5] = molecular target: Calcium and integrin-binding protein 1 (Homo sapiens) (UniProt Q99828); experiment: Primary qHTS for Identification of Calcium Integrin Binding Protein 1 (CIB1) Competitor (AID 1508620);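 note: GST tagged CIB1 binding a fluorescein labelled alphaIIb integrin peptide tracer; top concentration of the series differs between compounds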
Calcium and integrin-binding protein 1 (Homo sapiens), sequence (Q99828 whole entry, looked up): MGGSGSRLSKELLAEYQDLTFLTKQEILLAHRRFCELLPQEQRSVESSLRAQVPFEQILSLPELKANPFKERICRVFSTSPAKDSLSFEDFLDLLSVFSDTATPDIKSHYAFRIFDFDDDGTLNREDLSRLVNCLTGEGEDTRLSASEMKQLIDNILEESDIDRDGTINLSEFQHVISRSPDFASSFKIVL
Outline: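 Fluorescence polarization competition: CIB1-GST (1 uM final) preincubated with compound 15 min at room temperature, then FITC-labeled alphaIIb peptide (100 nM final) added for another 15 min. Polarization read at Ex 480/Em 540.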

[6] = Primary qHTS for small molecule stabilizers of the endoplasmic reticulum resident proteome: Secreted ER Calcium Modulated Protein (SERCaMP) assay (AID 1508630)
Outline: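 GLuc-SERCaMP-expressing SH-SY5Y cells, pretreated 16 h with compound, are challenged with thapsigargin to empty ER calcium stores; after 4 h, coelenterazine is added directly to the medium and luminescence is imaged.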

[7] = A High-Content qHTS Against Drug Library for the Identification of Small Molecules that Inhibit DYT1 Early Onset Primary Dystonia-Associated Cell Pathology (AID 1645839; calls by dose curve; note: series mostly up to about 46 µM)
Outline: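 Readout: %pathology, the punctate EGFP-TorsinA distribution from imaging, as the primary channel and cell count as the toxicity counterscreen. HEK293 Flp-In cells expressing delE TorsinA were induced with tetracycline and treated with compound for 48 h.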

[8] = molecular target: Cytochrome P450 2D6 (Homo sapiens) (UniProt P10635); experiment: Cytochrome P450 family 2 subfamily D member 6 (CYP2D6) small molecule antagonists: luciferase biochemical (cell-free) qHTS assay (AID 1645840; active = well fitted curve in the direction sought with a large enough effect in the repeat runs; an effect the other way counts as inactive or inconclusive; note: nearly all actives have a fitted effect of over 55% in size; note: potency is the fitted concentration of half-maximal effect)
Cytochrome P450 2D6 (Homo sapiens), sequence (P10635 whole entry, looked up): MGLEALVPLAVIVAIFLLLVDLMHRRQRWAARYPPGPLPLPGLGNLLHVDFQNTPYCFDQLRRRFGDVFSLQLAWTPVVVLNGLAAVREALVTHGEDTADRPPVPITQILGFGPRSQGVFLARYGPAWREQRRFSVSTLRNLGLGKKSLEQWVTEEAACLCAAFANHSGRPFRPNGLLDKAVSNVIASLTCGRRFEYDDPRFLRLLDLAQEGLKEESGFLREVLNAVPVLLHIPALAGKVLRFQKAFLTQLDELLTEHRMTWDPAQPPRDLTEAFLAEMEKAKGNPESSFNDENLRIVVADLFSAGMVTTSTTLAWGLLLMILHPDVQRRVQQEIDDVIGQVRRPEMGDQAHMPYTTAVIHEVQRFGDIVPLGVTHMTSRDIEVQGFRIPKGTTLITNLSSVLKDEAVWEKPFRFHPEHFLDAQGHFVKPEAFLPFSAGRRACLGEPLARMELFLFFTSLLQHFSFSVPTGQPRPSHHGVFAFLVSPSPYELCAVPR
Outline: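 P450-Glo luminescent screen: recombinant CYP2D6 enzyme–proluciferin substrate mix preincubated with compound 10 min at room temperature, then NADPH regeneration added for 1 h at room temperature. Detection reagent added for 20 min; luciferin light read as relative luminescence units.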

[9] = qHTS to identify inhibitors of the type 1 interferon - major histocompatibility complex class I in skeletal muscle: primary screen against the NCATS Mechanism Interrogation Plate v5.0 (MIPE) Libary (AID 1347411); note: nearly all actives have a fitted effect of over 65% in size
Outline: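 Immortalized human C25cl48 myoblasts with HiBit knocked into endogenous HLA-B*08:01 were stimulated with 4.0 ng/ml IFN-beta and exposed to compounds (11-point 1:3 titration, top 46 uM final) for 24 hrs at 37 C; HiBiT lytic luminescence measured.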

[10] = molecular target: Cytochrome P450 3A4 (Homo sapiens) (UniProt P08684); experiment: Cytochrome P450 family 3 subfamily A member 4 (CYP3A4) small molecule antagonists: luciferase qHTS assay (AID 1645841; active = well fitted curve in the direction sought with a large enough effect in the repeat runs; an effect the other way counts as inactive or inconclusive; note: nearly all actives have a fitted effect of over 45% in size)
Cytochrome P450 3A4 (Homo sapiens), sequence (P08684 whole entry, looked up): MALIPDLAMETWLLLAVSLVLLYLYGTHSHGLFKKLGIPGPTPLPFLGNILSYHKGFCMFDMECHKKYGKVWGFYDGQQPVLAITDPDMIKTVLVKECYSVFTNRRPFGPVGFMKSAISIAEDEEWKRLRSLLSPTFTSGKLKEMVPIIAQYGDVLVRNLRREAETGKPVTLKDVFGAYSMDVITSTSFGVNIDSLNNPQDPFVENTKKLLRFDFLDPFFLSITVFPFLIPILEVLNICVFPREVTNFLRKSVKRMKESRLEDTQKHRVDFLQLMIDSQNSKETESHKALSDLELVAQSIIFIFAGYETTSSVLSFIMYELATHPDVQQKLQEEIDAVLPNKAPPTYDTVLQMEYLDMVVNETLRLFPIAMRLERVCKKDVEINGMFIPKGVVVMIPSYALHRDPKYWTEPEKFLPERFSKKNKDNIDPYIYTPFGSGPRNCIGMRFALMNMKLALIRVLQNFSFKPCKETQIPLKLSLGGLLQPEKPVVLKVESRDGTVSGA
Outline: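 P450-Glo CYP3A4 enzyme with proluciferin substrate was preincubated with DMSO-dissolved compounds for 10 min at room temperature. NADPH regeneration solution started a 1 h reaction. Detection reagent stopped it, and luminescence was read after 20 min.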

[11] = qHTS for activators of dead-cell proteases activity screened against the NCATS CANVASS Library (AID 1347392);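 note: luminescence from protease leaking out of membrane-damaged cells cleaving impermeant substrate; rising signal means more cytotoxicity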
Outline: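 HepG2 cells (2000/well) attached 18 h at 37C, then exposed 5 h to compounds (11-point qHTS). Dead-cell protease activity read as luminescence from cell-impermeant AAF-aminoluciferin substrate after 15 min at room temperature.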

[12] = qHTS for inhibitors of ER calcium dysfunction: SERCaMP assay screened against the NCATS CANVASS Library (AID 1347393);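 note: series mostly up to about 77 µM; lower secreted reporter signal means inhibitor of ER calcium depletion; nearly all actives have a fitted effect of over 40% in size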
Outline: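 qHTS in SH-SY5Y reporter cells: 16 h compound pretreatment, 4 h thapsigargin, then secreted Gaussia luciferase measured by luminescence.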

[13] = Vero-766 cells viability qHTS against the NCATS CANVASS Library: Counterscreen for Zika virus inhibition assay (AID 1347394); note: series mostly up to about 46 µM; nearly all actives have a fitted effect of over 60% in size
Outline: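 CellTiter-Glo luminescence, lower signal indicating cytotoxicity. Vero 766 cells without Zika virus, 1000 cells/well, plated overnight, then treated 72 h at 37C across an 11-point series.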

[14] = qHTS for inhibitors of Wild type Zika virus screened against the NCATS CANVASS Library (AID 1347396);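 note: ATP luminescence of surviving cells so rescue from viral cell killing; series mostly up to about 46 µM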
Outline: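 Vero 766 cells, 1000/well, o/n attach; cpds pin-transferred (11-pt qHTS); WT Zika added; 72 h, 37C, 5% CO2; CellTiter Glo lumi. Uninfected + vehicle = 100% inhibition.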

[15] = Viability qHTS for inhibitors of the SERCaMP assay screened against the NCATS CANVASS Library (AID 1347400); note: series mostly up to about 92 µM; nearly all actives have a fitted effect of over 70% in size
Outline: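 SH-SY5Y-GLuc SERCaMP MJH297-derived cells (1000 cells/well) were pre-incubated 4 h at 37C, then exposed to compounds for 48 h. Viability was read as CellTiter-Glo luminescence; bortezomib served as positive control.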

[16] = Redox Reaction Profiling qHTS: Assay Interference Panel against the NCATS CANVASS Library (AID 1347401)
Outline: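 Resazurin (5 uM) conversion to resorufin measured with 200 uM DTT in 50 mM HEPES pH 7.3, 50 mM NaCl. Compounds tested in 11-point qHTS series. Fluorescence (ex 525/em 598 nm) read before and after 15 min dark incubation.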

Row | SMILES | outcome [1] | outcome [2] | outcome [3] | outcome [4] | outcome [5] | outcome [6] | Potency [7] | Potency [8] | outcome [9] | outcome [10] | outcome [11] | outcome [12] | outcome [13] | outcome [14] | outcome [15] | outcome [16]
1 | CCOC(=O)c1cccnc1 | inactive | inactive | inactive | inactive | inactive | inactive | inactive | inactive |  |  |  |  |  |  |  | 
2 | CN(C(=O)c1c(O)c2ccccc2n(C)c1=O)c1ccccc1 | inactive | inactive | inactive | inactive |  |  | inactive | inactive | inactive |  |  |  |  |  |  | 
3 | C/C=C/C(=O)N(CC)c1ccccc1C | inactive |  | inactive |  | inactive |  | inactive | inactive | inactive | inactive |  |  |  |  |  | 
4 | Cc1[nH]c(C)c(Cl)c(=O)c1Cl | inactive | inactive | inactive | inactive | inactive | inactive | inactive | inactive |  |  |  |  |  |  |  | 
5 | CCCNC(C)C(=O)Nc1c(C)csc1C(=O)OC (stereo not given) | inactive | inactive | inactive | inactive | inactive | inactive | inactive |  |  |  |  |  |  |  |  | 
6 | NNC(=O)CP(=O)(c1ccccc1)c1ccccc1 | inactive | inactive | inactive | inactive | inactive | inactive | inactive | inactive |  |  |  |  |  |  |  | 
7 | CC1CCN(CCCC(=O)c2ccc(F)cc2)CC1 | inactive | inactive | inactive | inactive | inactive | inactive | inactive | 0.195 µM (active) |  |  |  |  |  |  |  | 
8 | O=C(/C=C/c1ccc(O)c(O)c1)O[C@@H]1C[C@@](OC(=O)/C=C/c2ccc(O)c(O)c2)(C(=O)O)C[C@@H](O)[C@@H]1O | inactive | inactive | inactive | inactive | inactive | inactive | inactive | inactive |  |  |  |  |  |  |  | 
9 | CN1C(C)(C)CCCC1(C)C | inactive | inactive | inactive | inactive | inactive | inactive | inactive | 3.89 µM (active) |  |  |  |  |  |  |  | 
10 | O=C(O)/C=C/c1ccc(Cn2ccnc2)cc1 | inactive | inactive | inactive | inactive |  |  | inactive | inactive | inactive |  |  |  |  |  |  | 
11 | Cc1cc(C)c(NC(=O)CN(CC(=O)O)CC(=O)O)c(C)c1Br | inactive | inactive | inactive | inactive | inactive | inactive | inactive | inactive |  |  |  |  |  |  |  | 
12 | C[C@@H]1O[C@@H](OC[C@H]2O[C@@H](Oc3c(-c4ccc(O)c(O)c4)oc4cc(O)cc(O)c4c3=O)[C@H](O)[C@@H](O)[C@@H]2O)[C@H](O)[C@H](O)[C@H]1O | inactive | inactive | inactive | inactive | inactive |  | inactive | inactive |  |  | inactive | inactive | inactive | inactive | inactive | inactive
13 | CCCOC(=O)c1ccc(N)cc1 | inactive | inactive | inactive | inactive | inactive | inactive | inactive | inactive |  |  |  |  |  |  |  | 
